Six compounds from PubChem BioAssay (EPA / NIEHS) can be followed below.

As a reminder, the AC50 is the midpoint of the concentration-response curve, whichever way the signal moves.

Inconclusive results are not listed. Active and inactive are the calls of the source. The calls were made as follows, unless noted: active = hit-call score of the fitted dose curve at least 0.9, where 1 is the maximum; inconclusive = response in the unintended direction; inactive = score below 0.9.

Assay [1] concerns the target Aryl hydrocarbon receptor (Homo sapiens) (UniProt P35869). Put plainly: ATG_Ahr_CIS: Attagene CIS-FACTORIAL HepG2 Assay for human Aryl Hydrocarbon Receptor (Ahr) (AID 2282930; active = hit-call score of the fitted dose curve at least 0.9, where 1 is the maximum; inactive = score below 0.9). Particulars: HepG2 AhR cis-factorial reporter transcription; actives raise or lower the signal. The gist of the method:
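Endogenous factor activity is tracked through cis-promoter reporter units transfected into HepG2 cells. Transcript levels at 24 h are read by fluorescent RT-PCR and capillary electrophoresis, with activity in either direction scored relative to DMSO.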

Assay [2] can be described thus: ATG_M_19_TRANS: Attagene TRANS-FACTORIAL HepG2 Assay for M19 Transcription Factor (Internal Marker) (AID 2282974). Particulars: HepG2 Attagene TRANS-FACTORIAL M19 internal marker reporter. Summed up:
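Cells: human HepG2, transiently transfected with multiplexed reporter transcription units. Exposure: 24 h. Detection: RT-PCR of reporter mRNA with capillary electrophoresis. Analysis: gain-of-signal vs DMSO.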

In assay [3] the target is Oxysterols receptor LXR-alpha (Homo sapiens) (UniProt Q13133). Put plainly: ATG_LXRa_TRANS: Attagene TRANS-FACTORIAL HepG2 Assay for human Liver X Receptor alpha (LXRa) (AID 2282980). Particulars: HepG2 Attagene TRANS reporter, LXRa transactivation. The gist of the method: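 HepG2 cells transiently transfected with GAL4-UAS reporter units for chimeric NR-Gal4 proteins, exposed to chemicals for 24 h. Reporter mRNA quantified by RT-PCR and capillary electrophoresis; gain of signal fitted relative to DMSO.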
Chain of Oxysterols receptor LXR-alpha (Homo sapiens) (Q13133 whole entry, looked up, the tested form may be a part): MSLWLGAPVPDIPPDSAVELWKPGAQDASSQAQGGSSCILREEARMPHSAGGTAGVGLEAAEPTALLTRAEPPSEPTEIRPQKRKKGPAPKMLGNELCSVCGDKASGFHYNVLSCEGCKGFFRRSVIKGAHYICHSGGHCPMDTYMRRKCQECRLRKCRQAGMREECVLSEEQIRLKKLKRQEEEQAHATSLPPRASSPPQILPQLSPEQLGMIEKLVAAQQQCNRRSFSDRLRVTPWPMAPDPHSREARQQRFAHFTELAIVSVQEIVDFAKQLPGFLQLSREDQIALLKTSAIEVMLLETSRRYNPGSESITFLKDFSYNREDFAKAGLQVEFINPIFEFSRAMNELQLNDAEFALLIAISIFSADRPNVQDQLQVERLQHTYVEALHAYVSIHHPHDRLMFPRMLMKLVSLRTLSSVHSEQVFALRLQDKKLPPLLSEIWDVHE

Assay [4] has as its target Nuclear receptor subfamily 4 group A member 2 (Homo sapiens) (UniProt P43354). As to the kind of experiment: ATG_NURR1_TRANS: Attagene TRANS-FACTORIAL HepG2 Assay for human Nuclear Receptor Related Protein 1 (NURR1) (AID 2282985). To be noted: HepG2 Attagene TRANS reporter, mRNA readout. Summed up: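 HepG2 cells transiently transfected with NURR1-Gal4 chimera and GAL4-UAS reporter units; after 24 hr compound exposure, reporter mRNA quantified by RT-PCR and capillary electrophoresis; gain of signal fitted against DMSO.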

Assay [5] concerns the target human RAR-related Orphan Receptor beta (RORb), RORB (gene 6096) (UniProt Q92753). As to the kind of experiment: ATG_RORb_TRANS: Attagene TRANS-FACTORIAL HepG2 Assay for human RAR-related Orphan Receptor beta (RORb) (AID 2283010). The gist of the method: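 HepG2 cells transiently transfected with GAL4-UAS reporter units expressing chimeric NR-Gal4 protein; reporter mRNA measured 24 h after dosing by RT-PCR, 6-FAM labelling and capillary electrophoresis. Gain-of-signal fitted relative to DMSO baseline.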

The nature of assay [6]: ACEA_ER_AUC_viability: ACEA Biosciences xCELLigence Real-Time Cell Analysis on Estrogen Receptor Agonism for Viability (AID 2283782).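 Also: continuous compound exposure with impedance area under curve over 80 h; hit means loss of impedance signal meaning reduced cell growth or viability.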 The gist of the method:
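T47D cells preconditioned in phenol red-free RPMI with charcoal-stripped FBS, then dosed with 8-point 1:4 series from 100 uM (up to 0.5% DMSO). Impedance monitored up to ~80 h; area-under-curve loss versus DMSO taken as viability.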

The target of assay [7] is Retinoic acid receptor alpha (Homo sapiens) (UniProt P10276). Put plainly: ATG_DR5_RAR_CIS: Attagene CIS-FACTORIAL HepG2 Assay for human Retinoic Acid Receptor Alpha (RARE), DR5 submotif (AID 2282934; active = hit-call score of the fitted dose curve at least 0.9, where 1 is the maximum; inactive = score below 0.9). To be noted: HepG2 Attagene cis-factorial RARE DR5 reporter, mRNA; actives raise or lower the signal. The gist of the method: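 After 24 h of chemical exposure, transiently transfected HepG2 cells were lysed for total RNA; the DR5-regulated reporter transcript was quantified via RT-PCR and capillary electrophoresis, with activity fitted bidirectionally against DMSO.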
Chain of Retinoic acid receptor alpha (Homo sapiens) (P10276 whole entry, looked up): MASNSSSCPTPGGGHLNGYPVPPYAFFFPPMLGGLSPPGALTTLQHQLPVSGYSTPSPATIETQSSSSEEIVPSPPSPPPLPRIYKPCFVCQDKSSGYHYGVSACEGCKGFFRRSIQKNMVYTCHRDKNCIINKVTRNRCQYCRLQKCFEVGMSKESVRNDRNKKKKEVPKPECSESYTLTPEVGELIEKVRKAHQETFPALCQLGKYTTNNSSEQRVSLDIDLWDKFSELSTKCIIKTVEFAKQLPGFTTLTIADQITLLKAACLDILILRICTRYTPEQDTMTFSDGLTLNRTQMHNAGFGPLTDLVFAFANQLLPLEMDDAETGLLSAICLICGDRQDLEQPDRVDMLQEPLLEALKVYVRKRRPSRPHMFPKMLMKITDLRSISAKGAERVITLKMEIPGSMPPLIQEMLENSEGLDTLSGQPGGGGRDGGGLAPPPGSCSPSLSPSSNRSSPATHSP

Assay [8] addresses Nuclear receptor subfamily 1 group I member 3 (Homo sapiens) (UniProt Q14994). Put plainly: ATG_CAR_TRANS: Attagene TRANS-FACTORIAL HepG2 Assay for human Constitutive Androstane Receptor (CAR) (AID 2282969).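 Also: activators raise reporter mRNA above DMSO so AC50 marks induction.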 To be noted: HepG2 Attagene TRANS-FACTORIAL CAR reporter. The gist of the method:
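HepG2 cells transiently transfected with GAL4-UAS reporter units; TRANS format reads activity of exogenous chimeric NR-Gal4 protein. After 24 h dosing, reporter mRNA quantified by RT-PCR, 6-FAM labelling and capillary electrophoresis; gain of signal fitted against DMSO.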

Assay [9] addresses Oxysterols receptor LXR-beta (Homo sapiens) (UniProt P55055). Put plainly: ATG_LXRb_TRANS: Attagene TRANS-FACTORIAL HepG2 Assay for human Liver X Receptor beta (LXRb) (AID 2282981). To be noted: HepG2 Attagene TRANS GAL4-LXRb reporter, mRNA. Summed up:
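HepG2 cells transiently transfected with GAL4-UAS reporter units for chimeric NR-Gal4 proteins, dosed for 24 h. Reporter transcripts measured by RT-PCR and capillary electrophoresis; gain-of-signal fitting relative to DMSO.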

For assay [10], the target named is human Peroxisome Proliferator-activated Receptor delta (PPARd), PPARD (gene 5467) (UniProt Q03181). As to the kind of experiment: ATG_PPARd_TRANS: Attagene TRANS-FACTORIAL HepG2 Assay for human Peroxisome Proliferator-activated Receptor delta (PPARd) (AID 2283002). The gist of the method: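 Fluorescence from capillary electrophoresis of labelled RT-PCR reporter fragments gives the signal; DMSO sets baseline. Cells: HepG2 transiently carrying GAL4-UAS reporter units plus chimeric nuclear receptor-Gal4 proteins, exposed to chemicals for 24 h.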
Chain of human Peroxisome Proliferator-activated Receptor delta (PPARd), PPARD (gene 5467) (Q03181 whole entry, looked up, the tested form may be a part): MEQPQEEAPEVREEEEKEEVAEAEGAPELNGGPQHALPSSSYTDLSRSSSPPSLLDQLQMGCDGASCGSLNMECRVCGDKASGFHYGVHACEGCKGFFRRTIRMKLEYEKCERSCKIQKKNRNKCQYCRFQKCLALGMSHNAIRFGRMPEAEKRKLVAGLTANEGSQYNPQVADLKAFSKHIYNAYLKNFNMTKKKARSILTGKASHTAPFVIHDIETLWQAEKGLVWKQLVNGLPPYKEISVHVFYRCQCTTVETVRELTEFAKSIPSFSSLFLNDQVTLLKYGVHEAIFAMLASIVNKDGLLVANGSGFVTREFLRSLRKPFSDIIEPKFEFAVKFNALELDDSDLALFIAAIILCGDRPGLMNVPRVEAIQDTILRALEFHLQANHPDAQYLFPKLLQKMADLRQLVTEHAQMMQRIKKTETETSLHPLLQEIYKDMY

Assay [11] deals with Retinoic acid receptor RXR-alpha (Homo sapiens) (UniProt P19793). As to the kind of experiment: ATG_RXRa_TRANS: Attagene TRANS-FACTORIAL HepG2 Assay for human Retinoid X Receptor alpha (RXRa) (AID 2283012). The gist of the method: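 HepG2 cells transiently transfected with GAL4-UAS reporter units and chimeric RXRa-Gal4 protein, treated 24 h. Reporter mRNA measured by RT-PCR, fluorescent labelling, HpaI digestion and capillary electrophoresis. Induction fitted against DMSO.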
Chain of Retinoic acid receptor RXR-alpha (Homo sapiens) (P19793 whole entry, looked up, the tested form may be a part): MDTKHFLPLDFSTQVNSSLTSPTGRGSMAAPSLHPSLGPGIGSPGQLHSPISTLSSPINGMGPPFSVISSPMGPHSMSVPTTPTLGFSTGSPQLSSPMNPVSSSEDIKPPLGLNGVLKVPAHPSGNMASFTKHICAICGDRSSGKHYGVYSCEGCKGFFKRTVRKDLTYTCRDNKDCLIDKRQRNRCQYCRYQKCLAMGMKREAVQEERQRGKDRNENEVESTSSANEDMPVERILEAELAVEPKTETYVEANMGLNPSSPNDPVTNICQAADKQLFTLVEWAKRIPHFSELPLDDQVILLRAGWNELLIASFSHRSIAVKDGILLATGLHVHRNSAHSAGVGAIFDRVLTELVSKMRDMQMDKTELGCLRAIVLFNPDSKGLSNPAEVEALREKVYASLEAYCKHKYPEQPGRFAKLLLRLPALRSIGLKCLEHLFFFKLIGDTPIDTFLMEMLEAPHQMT

For assay [12], the target named is human Thyroid Receptor alpha (THRa1), THRA (gene 7067) (UniProt P10827). Put plainly: ATG_THRa1_TRANS: Attagene TRANS-FACTORIAL HepG2 Assay for human Thyroid Receptor alpha (THRa1) (AID 2283014). The gist of the method: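 HepG2 cells transiently transfected with chimeric NR-Gal4 and GAL4-UAS reporter units, dosed 24 h. Reporter mRNA quantified by RT-PCR, fluorescent labeling, HpaI digestion and capillary electrophoresis; gain-of-signal fit versus DMSO.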
Chain of human Thyroid Receptor alpha (THRa1), THRA (gene 7067) (P10827 whole entry, looked up, the tested form may be a part): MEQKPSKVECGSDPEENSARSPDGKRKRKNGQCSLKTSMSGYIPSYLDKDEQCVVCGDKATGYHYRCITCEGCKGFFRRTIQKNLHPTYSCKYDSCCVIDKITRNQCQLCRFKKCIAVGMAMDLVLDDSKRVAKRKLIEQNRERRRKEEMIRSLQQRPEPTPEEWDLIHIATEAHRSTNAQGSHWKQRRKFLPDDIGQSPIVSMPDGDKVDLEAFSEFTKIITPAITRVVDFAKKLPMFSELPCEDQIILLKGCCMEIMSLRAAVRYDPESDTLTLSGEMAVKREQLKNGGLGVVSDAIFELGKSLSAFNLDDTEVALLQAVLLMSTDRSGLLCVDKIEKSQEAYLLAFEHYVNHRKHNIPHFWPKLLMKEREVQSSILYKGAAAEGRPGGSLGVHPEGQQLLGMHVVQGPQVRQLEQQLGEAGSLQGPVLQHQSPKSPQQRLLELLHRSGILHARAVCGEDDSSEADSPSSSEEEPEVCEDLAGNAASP

Assay [13] can be described thus: TOX21_p53_BLA_p4_viability: Viability Assessment in the Tox21 HCT-116 p53 Agonism Beta-lactamase Assay, Phase 4 (AID 2283597).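 Also: hits lower the luminescence signal meaning cytotoxicity.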 Summed up:
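HCT-116 p53-bla cells, 4000/well, dosed after 5 h attachment and incubated 16 h at 37 °C, 5% CO2. Viability from CellTiter-Glo ATP luminescence after 30 min at room temperature, taken after the beta-lactamase read; loss of signal indicates cytotoxicity.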

A short description of assay [14]: ATG_GAL4_TRANS: Attagene TRANS-FACTORIAL HepG2 Assay for GAL4 (Internal Marker) (AID 2282976). Particulars: HepG2 Attagene TRANS GAL4 internal marker reporter. The gist of the method:
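Background-control readout: GAL4-UAS reporter transcript in transiently transfected HepG2 cells after 24 h compound exposure. Measured by RT-PCR, 6-FAM primer extension, HpaI digest and capillary electrophoresis; gain-of-signal fit versus DMSO.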

Assay [15] can be described thus: CCTE_Harrill_HTTr_Viability_MCF7: CCTE's 6-hour Cell Viability Assessment for the High-Throughput Transcriptomics (HTTr) Platform, in MCF-7 cells cultured in DMEM + 10% fetal bovine serum, Harrill Lab (AID 2284010; active = hit-call score of the fitted dose curve at least 0.9, where 1 is the maximum; inactive = score below 0.9). The gist of the method:
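MCF-7 cells in DMEM + 10% FBS, 384-well, exposed 6 h to an eight-point dilution series. Membrane integrity scored by high-content imaging of propidium iodide exclusion; bidirectional fit versus DMSO.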

A short description of assay [16]: CCTE_Harrill_HTTr_Apoptosis_MCF7: CCTE's 6-hour Apoptosis Assessment for the High-Throughput Transcriptomics (HTTr) Platform, in MCF-7 cells cultured in DMEM + 10% fetal bovine serum, Harrill Lab (AID 2284011; active = hit-call score of the fitted dose curve at least 0.9, where 1 is the maximum; inactive = score below 0.9). Summed up:
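MCF-7 cells in DMEM + 10% FBS exposed 6 h to chemicals over an eight-point dilution series. Caspase-3/7 activation imaged by high-content CellEvent Green staining; fitted bidirectionally versus DMSO.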

For assay [17], the target named is Estrogen-related receptor gamma (Homo sapiens) (UniProt P62508). As to the kind of experiment: ATG_ERRg_TRANS: Attagene TRANS-FACTORIAL HepG2 Assay for human Estrogen-Related Receptor gamma (ERRg) (AID 2282977).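 Also: hits increase reporter signal over DMSO so potencies reflect activators.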 To be noted: HepG2 Attagene TRANS reporter, ERRg transactivation. Summed up:
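HepG2 cells transiently transfected with multiplexed GAL4-UAS reporter units driven by chimeric NR-Gal4 proteins; 24 h exposure. Reporter mRNA quantified by RT-PCR, fluorescent labelling, HpaI digestion and capillary electrophoresis; gain of signal vs DMSO.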

For assay [18], the target named is human RAR-related Orphan Receptor gamma (RORg), RORC (gene 6097) (UniProt P51449). As to the kind of experiment: ATG_RORg_TRANS: Attagene TRANS-FACTORIAL HepG2 Assay for human RAR-related Orphan Receptor gamma (RORg) (AID 2283011). Summed up: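 HepG2 cells transiently transfected with GAL4-UAS reporter units and chimeric RORg-Gal4 construct; after 24 h chemical exposure, reporter mRNA measured by RT-PCR with fluorescent capillary electrophoresis, gain of signal fitted against DMSO.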

A short description of assay [19]: ATG_M_32_TRANS: Attagene TRANS-FACTORIAL HepG2 Assay for M32 Transcription Factor (Internal Marker) (AID 2282984). Particulars: HepG2 Attagene TRANS M32 internal marker reporter. The gist of the method: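 HepG2 cells transiently transfected with GAL4-UAS reporter units, dosed for 24 hours. Reporter mRNA quantified by RT-PCR, 6-FAM labelling, HpaI digestion and capillary electrophoresis; internal-marker signal fitted upward relative to DMSO.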

Assay [20] deals with Peroxisome proliferator-activated receptor gamma (Homo sapiens) (UniProt P37231). Put plainly: ATG_PPARg_TRANS: Attagene TRANS-FACTORIAL HepG2 Assay for human Peroxisome Proliferator-activated Receptor-gamma (PPARg) (AID 2283007). The gist of the method:
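A TRANS-format multiplexed reporter assay measures activity of an exogenous chimeric NR-Gal4 protein in HepG2 cells. After 24 h of chemical exposure, reporter transcripts are amplified, fluorescently labelled and sized by capillary electrophoresis, with gain of signal scored against DMSO.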

Chain of Aryl hydrocarbon receptor (Homo sapiens) (P35869 whole entry, looked up): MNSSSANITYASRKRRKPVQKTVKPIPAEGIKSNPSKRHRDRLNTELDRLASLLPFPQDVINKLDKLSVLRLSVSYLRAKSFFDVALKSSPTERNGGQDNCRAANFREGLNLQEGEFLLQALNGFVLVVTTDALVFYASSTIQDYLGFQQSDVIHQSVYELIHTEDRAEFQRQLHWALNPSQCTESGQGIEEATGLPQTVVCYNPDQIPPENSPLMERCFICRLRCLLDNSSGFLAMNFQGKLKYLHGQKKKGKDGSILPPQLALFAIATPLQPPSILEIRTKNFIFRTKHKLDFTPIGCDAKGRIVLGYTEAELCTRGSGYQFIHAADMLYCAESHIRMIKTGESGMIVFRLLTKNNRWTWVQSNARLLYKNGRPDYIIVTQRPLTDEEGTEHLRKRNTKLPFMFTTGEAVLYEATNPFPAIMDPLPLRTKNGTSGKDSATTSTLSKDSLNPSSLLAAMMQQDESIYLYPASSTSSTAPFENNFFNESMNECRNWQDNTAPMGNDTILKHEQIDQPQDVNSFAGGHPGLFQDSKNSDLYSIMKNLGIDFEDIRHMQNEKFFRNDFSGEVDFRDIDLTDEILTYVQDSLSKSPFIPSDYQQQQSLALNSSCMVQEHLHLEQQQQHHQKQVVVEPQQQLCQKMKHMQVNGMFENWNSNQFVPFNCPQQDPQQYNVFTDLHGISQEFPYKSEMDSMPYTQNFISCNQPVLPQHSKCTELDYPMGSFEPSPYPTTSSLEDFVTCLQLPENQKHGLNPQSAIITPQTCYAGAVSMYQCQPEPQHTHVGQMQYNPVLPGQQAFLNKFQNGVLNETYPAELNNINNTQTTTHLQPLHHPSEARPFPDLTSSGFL
Chain of Nuclear receptor subfamily 4 group A member 2 (Homo sapiens) (P43354 whole entry, looked up, the tested form may be a part): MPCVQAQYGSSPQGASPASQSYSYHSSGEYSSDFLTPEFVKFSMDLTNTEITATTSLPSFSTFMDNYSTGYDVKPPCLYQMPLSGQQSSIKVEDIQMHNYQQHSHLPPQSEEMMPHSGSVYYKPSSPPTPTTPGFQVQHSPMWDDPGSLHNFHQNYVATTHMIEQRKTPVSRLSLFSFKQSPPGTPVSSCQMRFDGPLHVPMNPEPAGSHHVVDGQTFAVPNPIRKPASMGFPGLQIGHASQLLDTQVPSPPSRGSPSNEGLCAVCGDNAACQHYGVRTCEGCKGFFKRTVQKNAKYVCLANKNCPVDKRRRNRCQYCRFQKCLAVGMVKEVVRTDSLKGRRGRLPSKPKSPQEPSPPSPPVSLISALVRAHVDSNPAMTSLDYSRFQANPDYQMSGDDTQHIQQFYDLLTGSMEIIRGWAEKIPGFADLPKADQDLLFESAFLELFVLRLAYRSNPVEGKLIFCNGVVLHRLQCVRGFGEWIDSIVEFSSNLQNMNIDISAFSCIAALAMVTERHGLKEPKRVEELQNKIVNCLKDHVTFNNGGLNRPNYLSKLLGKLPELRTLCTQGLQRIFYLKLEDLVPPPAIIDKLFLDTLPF
Chain of Peroxisome proliferator-activated receptor gamma (Homo sapiens) (P37231 whole entry, looked up, the tested form may be a part): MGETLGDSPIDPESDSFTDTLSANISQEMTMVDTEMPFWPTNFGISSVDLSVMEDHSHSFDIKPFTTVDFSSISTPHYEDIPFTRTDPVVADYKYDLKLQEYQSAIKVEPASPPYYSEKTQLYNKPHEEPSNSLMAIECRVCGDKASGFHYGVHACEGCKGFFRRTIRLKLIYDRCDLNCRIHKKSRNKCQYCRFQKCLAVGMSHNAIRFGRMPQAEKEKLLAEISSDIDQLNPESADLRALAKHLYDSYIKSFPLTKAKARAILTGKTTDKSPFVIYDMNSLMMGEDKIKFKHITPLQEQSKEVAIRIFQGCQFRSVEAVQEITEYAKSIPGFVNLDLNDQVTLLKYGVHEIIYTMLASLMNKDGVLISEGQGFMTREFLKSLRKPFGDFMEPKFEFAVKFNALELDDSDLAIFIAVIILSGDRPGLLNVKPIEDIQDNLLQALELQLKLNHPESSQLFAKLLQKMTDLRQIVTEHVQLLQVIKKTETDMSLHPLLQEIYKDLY
Chain of Nuclear receptor subfamily 1 group I member 3 (Homo sapiens) (Q14994 whole entry, looked up, the tested form may be a part): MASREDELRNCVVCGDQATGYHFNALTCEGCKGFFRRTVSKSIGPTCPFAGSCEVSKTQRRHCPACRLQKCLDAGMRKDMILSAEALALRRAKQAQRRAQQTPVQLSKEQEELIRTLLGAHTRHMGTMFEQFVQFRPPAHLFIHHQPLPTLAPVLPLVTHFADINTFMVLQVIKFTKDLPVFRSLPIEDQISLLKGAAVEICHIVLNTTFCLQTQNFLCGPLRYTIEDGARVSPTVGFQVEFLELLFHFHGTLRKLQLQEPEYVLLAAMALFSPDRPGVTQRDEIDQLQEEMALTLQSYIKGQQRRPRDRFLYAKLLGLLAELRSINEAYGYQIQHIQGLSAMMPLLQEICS

With `F[B-](F)(F)F`, the compound was called inactive in assay [1], in assay [2], in assay [3], in [4], in assay [5] and in [6].
On to `Cc1ccccc1S(N)(=O)=O`, for which the compound was classed as inactive in assay [7], in assay [8], in assay [2], in [3], in [9] and in assay [4]. For the same compound, the compound was classed as inactive in [10], in assay [11], in assay [12], in assay [13] and in assay [6].
As for `CCCCCCCCCCCCCC`, the outcome in assay [1], in assay [8], in assay [2], in [14], in [3] and in [4] was inactive. The compound was called inactive in assay [6], in [15] and in assay [16].
For `CC(C)=CCOC(=O)c1ccccc1`, the call in assay [7], in assay [2], in assay [17], in assay [3], in [4] and in assay [10] was inactive. The compound was classed as inactive in assay [18], in assay [11], in [12] and in [13]. Besides, in [6], the AC50 is 50 µM (active).
Turning to `CC(C)(Oc1ccc(Cl)cc1)C(=O)O`, the call in assay [1], in assay [2], in assay [3], in assay [19], in assay [10] and in assay [11] was inactive. The compound was classed as inactive in assay [12], in assay [15] and in assay [16]. Further, the concentration at half-maximal activity (AC50) was 69.3 µM (active) in assay [20] and 50 µM (active) in [6].
For `O=C(O)c1cc(Cl)cc(Cl)c1O`, the results for the AC50 in [1] and in [20] were 79 µM (active) and 100 µM (active), respectively. For the same compound, the result in assay [2], in assay [14], in assay [17], in assay [4], in assay [10] and in assay [5] was inactive. Also, the compound was classed as inactive in assay [18], in assay [11], in assay [12], in [13], in [6] and in assay [15]. The result in assay [16] was inactive.
